The text below walks through data of PubChem BioAssay AID2685 (National Center for Advancing Translational Sciences (NCATS), 2010).

The structures appear in SMILES notation. The whole screen tested about 320,000 compounds, of which about 2,100 (0.66%) were called active. About 53% were inconclusive and are not listed. The call rests on the fitted dose curve; in most records, active means well fitted inhibition curve with a large enough effect in the signal ratio, with a control signal flat (not every such curve was filed as active); inconclusive means small, poorly fitted or top-dose-only effect, or effect the other way, or a change in a side signal; inactive means flat fitted curve, though single readings scatter; the % refers to the signal ratio. The list comes from a sample in which actives are over-represented; it also holds similar structures and randomly drawn compounds.
Potency means the concentration at half of the fitted maximal effect.

This test is described as follows: qHTS Assay for Lipid Storage Modulators in Drosophila S3 Cells.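 On cell number change: cells counted by Cell Tracker Red CMTPX staining in the red channel.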 On lipid storage change, negative = inhibition: on the % scale 0 is the no-effect control and ±100 the full control effect. The settings on record: BODIPY lipid droplet fluorescence, 18-24 h, cells fed with added oleic acid; cell number change: measured here: cell count max response; series mostly up to 46.1 µM; lipid storage change, negative = inhibition: at the top concentration. In a few lines: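 Drosophila S3 cells got compounds at several concentrations plus oleic acid (400 uM solution). Laser-scanning cytometry with 488 nm excitation read lipid droplets at 500-530 nm and cells at 575-640 nm. Percent activity was relative to 20 uM Triacsin C.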
In general terms: qHTS replaces the single test concentration by a dilution series.
For `COc1ccc(Cn2nnnc2CN(Cc2cc3cccc(C)c3[nH]c2=O)C2CCCC2)cc1`, the “lipid storage change, negative = inhibition” value was -1.09% (inactive) and the cell number change turned out to be -3.93%. In the same order, the values of `NNC(=O)c1cc(C2CC2)nc2ccc(Br)cc12` are 0.205% (inactive) and -5.67%. For the compound `COC(=O)C(C)SC1=N/C(=C/c2ccc(-n3cncn3)cc2)C(=O)N1` (configuration not stated), the “lipid storage change, negative = inhibition” value is -24.9% (inactive) and the cell number change was determined as -12.1%.

Take `COC(=O)c1ccccc1NC(=O)N1CCN(c2ccccc2F)CC1`: the “lipid storage change, negative = inhibition” value was 13.5% (inactive) and the cell number change turned out to be 25.6%.

In the case of `CCN1CCN(Cc2ccc(NC(=O)c3ccc(C)c(NC(=O)c4cccc5[nH]ccc45)c3)cc2C(F)(F)F)CC1`, the “lipid storage change, negative = inhibition” value is -1.09% (inactive) and the cell number change was -3.74%.

In the case of `CC(C)N(C(=S)Nc1cccc(C(F)(F)F)c1)C(C)c1ccccn1` (configuration not stated), the “lipid storage change, negative = inhibition” value was 0.651% (inactive). As to `COc1ccc(NS(=O)(=O)c2ccc(NC(C)=O)cc2)c(OC)c1`, the “lipid storage change, negative = inhibition” value was 5.93% (inactive) and the cell number change is 0.633%. As to `CCCNC(=O)c1ccc(N2CCC3(CC2)CC(c2cccc(Br)c2)=NO3)c(NC(=O)c2cccc(C)c2)c1`, the “lipid storage change, negative = inhibition” value is -10.4% (inactive) and the cell number change is -6.01%. Consider `O=C(C1CCCN(Cc2ccc(Cl)cc2)C1)N1CCCCC1` (configuration not stated), for which the call was inactive and the cell number change is 22.8%. In the case of `COc1ccc(-c2nc(=S)[nH][nH]2)cc1`, the “lipid storage change, negative = inhibition” value is 2.02% (inactive) and the cell number change is -14.6%. For `O=C(CN1C(=O)NC2(CCCC2)C1=O)Nc1ccccc1-c1ccccc1`, the “lipid storage change, negative = inhibition” value is 7.06% (inactive). With `O=C(CN1CCN(S(=O)(=O)c2ccccc2)CC1)Nc1ccccc1C(=O)c1ccccc1`, the “lipid storage change, negative = inhibition” value was 1.48% (inactive) and the cell number change was 4.18%.

For `COc1cc(NC(=O)C2CC(c3c(F)cccc3Cl)=NO2)c(OC)cc1Cl` (configuration not stated), the “lipid storage change, negative = inhibition” value is 15.8% (inactive) and the cell number change was found to be -7.33%.

With `CN(CCCNC(=O)CSc1cc(=O)n(C)c2ccc(Cl)cc12)Cc1ccccc1`, the “lipid storage change, negative = inhibition” value is 1.37% (inactive) and the cell number change is -6.41%. On to `Cc1ccc([N+](=O)[O-])cc1NC(=O)CCCOc1ccccc1`, for which the “lipid storage change, negative = inhibition” value is 4.91% (inactive) and the cell number change was 2.03%. `CCC(=O)NC(C)c1cc(Cl)c2ccccc2c1O` (configuration not stated): the “lipid storage change, negative = inhibition” value is 12.7% (inactive) and the cell number change was -12.2%.

As to `Cc1ccsc1C(=O)NCCc1nnc2ccccn12`, the “lipid storage change, negative = inhibition” value is -1.6% (inactive) and the cell number change turned out to be 18.3%. Take `CCCCN(C(=S)NC(=O)c1ccccc1)c1c(N)n(Cc2ccccc2)c(=O)[nH]c1=O`: the “lipid storage change, negative = inhibition” value is -6.94% (inactive) and the cell number change was -12.7%.

`Cc1cccc(N(Cc2cc(=O)[nH]c3ccccc23)C(=O)C(C)C)c1`: the “lipid storage change, negative = inhibition” value was -11.5% (inactive) and the cell number change came out at -7.9%. For the compound `Cc1ccccc1NC(=O)/C=C/c1ccc([N+](=O)[O-])s1`, the Potency is 9.2 µM (active) and the cell number change was -29.7%. `CCN(Cc1ccccc1)C(=O)CS(=O)(=O)c1ccccc1`: the “lipid storage change, negative = inhibition” value was -5.16% (inactive) and the cell number change was 0.704%. As to `CC(C)C(=O)Nc1ccc(-c2nc3ncccc3o2)cc1`, the “lipid storage change, negative = inhibition” value is -16.9% (inactive) and the cell number change was 0.493%.

For `CC1CCCCN1C(=O)Cn1c(=O)n(CCC(=O)NCc2ccco2)c(=O)c2sccc21` (configuration not stated), the “lipid storage change, negative = inhibition” value is 10.7% (inactive) and the cell number change came to -5.81%. As for `Cc1ccc(NC2CCCN(C(=O)CN3C(=O)c4ccccc4C3=O)C2)cc1C` (configuration not stated), the “lipid storage change, negative = inhibition” value was 18.6% (inactive) and the cell number change is 5.05%. In the case of `O=C(CN1CCc2ccccc21)NC(=O)NCc1ccco1`, the Potency was 6.51 µM (active) and the cell number change was 0.297%.

Take `Cc1c(CCOC(=O)C23CC4(C)CC(C)(CC(C)(C4)C2)C3)sc[n+]1CC(=O)c1ccccc1`: the Potency is 18.4 µM (active) and the cell number change is -53.8%. With `CCC(NC(=O)Nc1nnc(C(F)(F)F)s1)(C(F)(F)F)C(F)(F)F`, the Potency is 16.4 µM (active) and the cell number change came out at -12.6%. Consider `O=C1Nc2ccccc2C1(O)Cc1ccccn1` (configuration not stated), for which the “lipid storage change, negative = inhibition” value was -6.05% (inactive) and the cell number change stood at -9.38%. Consider `Cn1cc(C(=O)N/N=C/c2c(O)ccc3ccccc23)ccc1=O`, for which the “lipid storage change, negative = inhibition” value was 17% (inactive) and the cell number change is -26.3%. `Cc1c(C(N)=O)sc2ncn(CC(=O)N(C)C3CCCCC3)c(=O)c12`: the “lipid storage change, negative = inhibition” value was -24.6% (inactive) and the cell number change is 7.26%. For `O=C1OCCC1Sc1nnc(-c2cccc(Br)c2)o1` (configuration not stated), the Potency was 20.6 µM (active) and the cell number change was -11.2%.

With `O=C(c1ccccc1)c1cccn1CC(=O)N1CCCCCC1`, the “lipid storage change, negative = inhibition” value is 2.14% (inactive) and the cell number change was 10.2%. Turning to `O=C(O)CSc1nnc(-c2cccnc2)n1Cc1ccccc1`, the “lipid storage change, negative = inhibition” value is 7.76% (inactive) and the cell number change came to 0.309%. Take `CNc1cccc2c1C(=O)c1ccccc1C2=O`: the Potency is 11.6 µM (active) and the cell number change was -6.63%. As for `O=c1ccc2c([nH]1)CCCCCCCCCC2`, the “lipid storage change, negative = inhibition” value was 2.42% (inactive) and the cell number change is 10%.

As to `O=C(Nc1ccc(S(=O)(=O)N2CCOCC2)cc1)c1ccccc1`, the “lipid storage change, negative = inhibition” value is -6.47% (inactive) and the cell number change turned out to be -4.33%. As for `O=C(Nc1cccc(NC(=O)c2ccc(Br)o2)n1)c1ccc(Br)o1`, the “lipid storage change, negative = inhibition” value was 17.3% (inactive) and the cell number change is -4.87%.

In the case of `O=C(O)CCCCCCCCCC[n+]1ccccc1`, the “lipid storage change, negative = inhibition” value was -6.38% (inactive) and the cell number change was found to be 3.19%. Consider `Cc1c(C)c2ccc(OCC(=O)N3CC[C@@]4(O)CCCC[C@H]4C3)cc2oc1=O`, for which the “lipid storage change, negative = inhibition” value was -15.4% (inactive) and the cell number change is 0.17%. On to `CCc1cccc(NC(=O)NC(=O)Cn2nnc(C(=O)OC)c2C(=O)OC)c1`, for which the outcome was inactive and the cell number change turned out to be 1.8%. With `CCCCNC(=O)CC1NCCNC1=O` (configuration not stated), the compound was classed as inactive and the cell number change turned out to be -9.85%. Consider `Cc1ccc(C(=O)Cn2c3[n+](c4ccccc42)CC(O)CS3)cc1` (configuration not stated), for which the “lipid storage change, negative = inhibition” value was 8.6% (inactive) and the cell number change came out at 25.2%. Consider `CCOc1ccc(S(=O)(=O)N/N=C(\C)C2CCCCC2)cc1`, for which the Potency was 20.6 µM (active) and the cell number change was -18.4%. With `COc1ccc(OC)c2sc(NC(=O)c3ccc(S(=O)(=O)N4CCOCC4)cc3)nc12`, the “lipid storage change, negative = inhibition” value is 4.31% (inactive) and the cell number change is 4.36%. On to `O=C(NNc1nc2c(F)cc(F)cc2s1)c1ccccc1`, for which the cell number change worked out at 6.06% and the lipid storage change, negative = inhibition was 21.3% [at 9.22 µM] (inactive). As to `Cc1ccc(OCCSc2ncnc3sc(C)c(C)c23)cc1C`, the “lipid storage change, negative = inhibition” value is 9.62% (inactive) and the cell number change was -4.8%. Regarding `Cc1cccc(N2CCN(C(=O)CCCCCn3c(=S)[nH]c4ccc(N5CCOCC5)cc4c3=O)CC2)c1C`, the Potency is 20.6 µM (active) and the cell number change was 1.42%. Consider `Cc1ccc(C)c(OCC(=O)Nc2ccncc2)c1`, for which the “lipid storage change, negative = inhibition” value was 2.81% (inactive) and the cell number change turned out to be 4.4%. On to `Cc1cccc(N2CCN(c3ccc(N4C(=O)CCCC4=O)cc3[N+](=O)[O-])CC2)c1C`, for which the “lipid storage change, negative = inhibition” value was 11.2% (inactive) and the cell number change was found to be 4.71%. `O=[N+]([O-])c1cccc(CN(CCO)Cc2ccccc2)c1`: the Potency is 13 µM (active) and the cell number change was -9.58%.

`O=C(C1CCN(C2CCN(C/C=C/c3ccccc3)CC2)CC1)N1CCOCC1`: the “lipid storage change, negative = inhibition” value was 0.713% (inactive) and the cell number change was 7.25%. With `COc1ccc(C(=O)N2CCC(=O)N(C(CO)Cc3ccccc3)CC2)cc1` (configuration not stated), the “lipid storage change, negative = inhibition” value is 1.55% (inactive) and the cell number change was -2.26%.

With `CCC(CC)C(=O)N(c1ccc(F)cc1)C1C=CS(=O)(=O)C1` (configuration not stated), the “lipid storage change, negative = inhibition” value is 21.6% (inactive) and the cell number change amounted to -1.72%. Regarding `Cc1ccc(N=c2sc(C)c(C)n2C)cc1`, the “lipid storage change, negative = inhibition” value was 24.7% (inactive) and the cell number change was -18.9%. In the case of `COc1cccc(N2C(=O)C3CCCN3C2c2cccs2)c1` (configuration not stated), the result was inactive. As to `O=C(N=Nc1c(O)[nH]c2ccccc12)c1cccs1`, the “lipid storage change, negative = inhibition” value was -1.98% (inactive) and the cell number change is -7.18%.

Turning to `COc1ccccc1/C=C/C(=O)Nc1cccnc1`, the Potency is 5.8 µM (active) and the cell number change is -14.6%. As to `COc1ccccc1NC(=O)CN1CCOCC1`, the “lipid storage change, negative = inhibition” value is 20.9% (inactive) and the cell number change was 25.4%. In the same order, the values of `O=C(NC1=NCCS1)c1ccccc1Cl` are 16.7% (inactive) and -14.3%.

For the compound `NC(=O)CN1CCN(C2CC(=O)N(CCc3ccccc3)C2=O)CC1` (configuration not stated), the “lipid storage change, negative = inhibition” value was -0.508% (inactive) and the cell number change worked out at 2.77%.
